The values that follow come from publication PMC7862700, “An all-to-all approach to the identification of sequence-specific readers for epigenetic DNA modifications on cytosine”.

What all share (assay): DAPPL (digital affinity profiling via proximity ligation, sequencing); 10 mM Tris-HCl pH 7.5, 50 mM NaCl, 1 mM DTT, 4% glycerol, room temperature, 30 min; GST-TFs on glutathione beads, 16-mer random dsDNA library, 0.1% formaldehyde crosslink after washing; high values mean tight binding
For one assay, the target named is T1, FEV (Homo sapiens, UniProt Q99581 1-238).
T1 sequence: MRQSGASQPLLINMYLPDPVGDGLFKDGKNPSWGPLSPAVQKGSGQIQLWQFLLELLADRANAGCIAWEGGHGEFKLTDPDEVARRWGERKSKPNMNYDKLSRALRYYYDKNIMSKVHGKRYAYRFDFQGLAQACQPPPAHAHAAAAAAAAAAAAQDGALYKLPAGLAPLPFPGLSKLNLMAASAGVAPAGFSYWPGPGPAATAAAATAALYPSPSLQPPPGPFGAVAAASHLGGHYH
Particulars: protein: recombinant; tags: N-terminal GST; dsDNA, one strand shown. In outline: (§1)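 Binding signal is defined as a hexamer's read frequency for one factor over its frequency for the tag-only sample. To obtain reads, GST-fused human transcription factors were expressed in yeast, captured on glutathione beads, barcoded with DNA and pooled with that sample. Pools met 200 nmole of a 16-mer random double-stranded DNA library in Tris/NaCl/DTT/glycerol buffer for 30 min at room temperature before washing, 0.1% formaldehyde crosslinking, proximity ligation (BsaI/T4 ligase, 1 h, 37 °C), PCR and Illumina NextSeq500 sequencing.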

Another assay addresses ETV5 (Homo sapiens, UniProt P41161 1-510). As to conditions: protein: recombinant; tags: N-terminal GST; dsDNA, one strand shown. The method, boiled down:
as §1

A further assay deals with HSF1 (Homo sapiens, UniProt Q00613 1-529). Particulars: protein: recombinant; tags: N-terminal GST; chain copies: 3; dsDNA, one strand shown. The method, boiled down:
as §1

The target of a further assay is T2, SPIC (Homo sapiens, UniProt Q8N5J4 1-248).
T2 sequence: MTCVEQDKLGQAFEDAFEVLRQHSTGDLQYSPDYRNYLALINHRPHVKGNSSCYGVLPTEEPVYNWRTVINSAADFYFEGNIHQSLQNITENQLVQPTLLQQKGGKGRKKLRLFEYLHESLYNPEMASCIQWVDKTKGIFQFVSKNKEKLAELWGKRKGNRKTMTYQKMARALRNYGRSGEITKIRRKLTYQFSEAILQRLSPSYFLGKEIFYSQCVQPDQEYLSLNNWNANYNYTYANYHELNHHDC
As to conditions: protein: recombinant; tags: N-terminal GST; dsDNA, one strand shown. In outline: as §1

The next assay deals with ELF4 (Homo sapiens, UniProt Q99607 1-663). As to conditions: protein: recombinant; tags: N-terminal GST; dsDNA, one strand shown. The method, boiled down: as §1
A further assay has as its target T3, ELK4 (Homo sapiens, UniProt P28324-2 1-405).
T3 sequence: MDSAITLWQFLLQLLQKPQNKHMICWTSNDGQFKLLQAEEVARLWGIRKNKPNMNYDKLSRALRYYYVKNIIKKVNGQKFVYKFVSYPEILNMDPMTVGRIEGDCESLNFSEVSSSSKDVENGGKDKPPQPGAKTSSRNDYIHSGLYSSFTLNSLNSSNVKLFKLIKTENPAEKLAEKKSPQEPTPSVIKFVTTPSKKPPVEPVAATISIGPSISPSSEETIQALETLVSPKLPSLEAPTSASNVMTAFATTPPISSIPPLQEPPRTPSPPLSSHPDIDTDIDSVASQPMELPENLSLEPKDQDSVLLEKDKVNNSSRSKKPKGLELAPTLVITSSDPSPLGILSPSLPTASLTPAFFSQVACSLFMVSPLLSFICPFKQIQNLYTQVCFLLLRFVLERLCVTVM
As to conditions: protein: recombinant; tags: N-terminal GST; dsDNA, one strand shown. The method, boiled down:
as §1

The target of the next assay is T4, ETV2 (Homo sapiens, UniProt O00321 1-342).
T4 sequence: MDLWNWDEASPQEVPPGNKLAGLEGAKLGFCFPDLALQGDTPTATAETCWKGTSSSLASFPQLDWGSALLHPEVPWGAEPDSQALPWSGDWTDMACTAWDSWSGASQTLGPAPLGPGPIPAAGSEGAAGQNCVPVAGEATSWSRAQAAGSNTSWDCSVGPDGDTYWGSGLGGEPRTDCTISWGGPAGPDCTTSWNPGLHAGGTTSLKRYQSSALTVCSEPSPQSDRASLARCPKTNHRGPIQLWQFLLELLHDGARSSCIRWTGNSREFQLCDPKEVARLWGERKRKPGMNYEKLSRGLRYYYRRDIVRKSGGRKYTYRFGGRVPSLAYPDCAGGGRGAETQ
As to conditions: protein: recombinant; tags: N-terminal GST; dsDNA, one strand shown. The method, boiled down:
as §1

The target in the next assay is T5, ELF3 (Homo sapiens, UniProt P78545 1-371).
T5 sequence: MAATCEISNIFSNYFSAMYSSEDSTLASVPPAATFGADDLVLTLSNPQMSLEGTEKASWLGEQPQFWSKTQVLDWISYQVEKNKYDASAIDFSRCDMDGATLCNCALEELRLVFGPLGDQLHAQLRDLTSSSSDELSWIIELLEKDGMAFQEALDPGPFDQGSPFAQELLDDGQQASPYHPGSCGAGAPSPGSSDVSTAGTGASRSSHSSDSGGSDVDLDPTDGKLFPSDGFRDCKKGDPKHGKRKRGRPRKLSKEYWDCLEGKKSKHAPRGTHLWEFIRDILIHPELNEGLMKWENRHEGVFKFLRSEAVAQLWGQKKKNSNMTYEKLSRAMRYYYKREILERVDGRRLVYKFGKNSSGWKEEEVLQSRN
Particulars: protein: recombinant; tags: N-terminal GST; dsDNA, one strand shown. The method, boiled down: as §1

The target in a further assay is CRX (Homo sapiens, UniProt O43186 1-299). Particulars: protein: recombinant; tags: N-terminal GST; dsDNA, one strand shown. In outline:
as §1

A further assay has as its target ETV1 (Homo sapiens, UniProt P50549 1-477). Particulars: protein: recombinant; tags: N-terminal GST; dsDNA, one strand shown. In outline:
as §1

In a further assay the target is T6, ERF (Homo sapiens, UniProt P50548 1-548).
T6 sequence: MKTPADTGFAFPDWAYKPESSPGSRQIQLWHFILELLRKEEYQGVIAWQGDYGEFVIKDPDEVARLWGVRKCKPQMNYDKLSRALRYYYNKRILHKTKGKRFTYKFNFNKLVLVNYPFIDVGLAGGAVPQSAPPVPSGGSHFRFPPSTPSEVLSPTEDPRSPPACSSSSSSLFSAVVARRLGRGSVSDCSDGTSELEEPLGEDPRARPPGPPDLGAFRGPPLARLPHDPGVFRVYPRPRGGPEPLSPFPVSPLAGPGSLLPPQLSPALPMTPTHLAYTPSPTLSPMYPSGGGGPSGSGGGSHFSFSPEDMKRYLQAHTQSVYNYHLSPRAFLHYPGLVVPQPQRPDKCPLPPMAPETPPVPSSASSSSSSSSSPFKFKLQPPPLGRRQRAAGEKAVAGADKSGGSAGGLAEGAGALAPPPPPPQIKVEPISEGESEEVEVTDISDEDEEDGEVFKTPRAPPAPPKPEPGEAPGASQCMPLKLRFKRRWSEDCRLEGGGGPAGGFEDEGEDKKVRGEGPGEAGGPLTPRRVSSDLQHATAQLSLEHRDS
Particulars: protein: recombinant; tags: N-terminal GST; dsDNA, one strand shown. In outline:
as §1

Another assay deals with T7, ETV3L (Homo sapiens, UniProt Q6ZN32 1-361).
T7 sequence: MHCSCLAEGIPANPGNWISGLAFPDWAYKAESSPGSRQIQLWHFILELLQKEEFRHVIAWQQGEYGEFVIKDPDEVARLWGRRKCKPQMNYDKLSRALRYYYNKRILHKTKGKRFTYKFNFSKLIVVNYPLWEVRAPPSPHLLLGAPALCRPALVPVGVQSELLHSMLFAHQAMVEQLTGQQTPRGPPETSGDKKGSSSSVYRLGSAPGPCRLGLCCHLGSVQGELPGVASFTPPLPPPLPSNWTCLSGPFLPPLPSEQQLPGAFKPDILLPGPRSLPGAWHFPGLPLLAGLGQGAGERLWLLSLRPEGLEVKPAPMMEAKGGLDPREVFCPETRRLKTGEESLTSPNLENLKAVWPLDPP
As to conditions: protein: recombinant; tags: N-terminal GST; dsDNA, one strand shown. In outline:
as §1

The target in a further assay is T8, ETS2 (Homo sapiens, UniProt P15036 1-469).
T8 sequence: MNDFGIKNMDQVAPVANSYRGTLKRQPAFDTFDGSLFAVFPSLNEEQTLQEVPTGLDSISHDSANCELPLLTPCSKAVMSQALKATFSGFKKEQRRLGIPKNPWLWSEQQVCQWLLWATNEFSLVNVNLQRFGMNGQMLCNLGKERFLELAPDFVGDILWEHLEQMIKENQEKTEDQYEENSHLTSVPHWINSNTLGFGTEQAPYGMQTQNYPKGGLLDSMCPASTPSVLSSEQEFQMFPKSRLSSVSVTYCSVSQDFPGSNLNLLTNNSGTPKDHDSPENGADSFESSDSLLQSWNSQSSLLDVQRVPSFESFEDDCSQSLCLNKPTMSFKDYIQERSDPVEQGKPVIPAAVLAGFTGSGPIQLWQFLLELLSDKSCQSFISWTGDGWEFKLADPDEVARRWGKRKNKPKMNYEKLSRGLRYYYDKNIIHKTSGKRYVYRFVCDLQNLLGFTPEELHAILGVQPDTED
Particulars: protein: recombinant; tags: N-terminal GST; dsDNA, one strand shown. In outline: as §1

The next assay addresses T9, SPDEF (Homo sapiens, UniProt O95238 1-335).
T9 sequence: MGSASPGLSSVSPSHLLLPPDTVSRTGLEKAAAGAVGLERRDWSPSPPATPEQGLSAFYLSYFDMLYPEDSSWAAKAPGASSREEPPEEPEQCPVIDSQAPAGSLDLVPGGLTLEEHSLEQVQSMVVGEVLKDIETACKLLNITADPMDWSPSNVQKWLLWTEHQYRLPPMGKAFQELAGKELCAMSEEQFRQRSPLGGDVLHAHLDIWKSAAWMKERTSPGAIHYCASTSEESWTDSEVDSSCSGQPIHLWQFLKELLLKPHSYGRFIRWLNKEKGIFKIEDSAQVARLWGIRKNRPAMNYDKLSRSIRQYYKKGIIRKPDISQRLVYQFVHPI
Particulars: protein: recombinant; tags: N-terminal GST; dsDNA, one strand shown. In outline:
as §1

Another assay concerns the target T10, ETV7 (Homo sapiens, UniProt Q9Y603 1-341).
T10 sequence: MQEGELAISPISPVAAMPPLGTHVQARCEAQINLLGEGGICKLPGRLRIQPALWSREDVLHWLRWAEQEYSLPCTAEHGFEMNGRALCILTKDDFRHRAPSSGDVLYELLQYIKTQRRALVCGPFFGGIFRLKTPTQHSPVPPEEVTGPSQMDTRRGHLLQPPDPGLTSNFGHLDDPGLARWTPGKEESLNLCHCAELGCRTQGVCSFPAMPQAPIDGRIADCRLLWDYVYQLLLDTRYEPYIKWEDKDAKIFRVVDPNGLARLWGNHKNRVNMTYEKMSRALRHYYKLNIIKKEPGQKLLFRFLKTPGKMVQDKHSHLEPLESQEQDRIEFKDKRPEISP
Particulars: protein: recombinant; tags: N-terminal GST; dsDNA, one strand shown. The method, boiled down: as §1

A further assay deals with T11, ELF5 (Homo sapiens, UniProt Q9UKW6-2 1-255).
T11 sequence: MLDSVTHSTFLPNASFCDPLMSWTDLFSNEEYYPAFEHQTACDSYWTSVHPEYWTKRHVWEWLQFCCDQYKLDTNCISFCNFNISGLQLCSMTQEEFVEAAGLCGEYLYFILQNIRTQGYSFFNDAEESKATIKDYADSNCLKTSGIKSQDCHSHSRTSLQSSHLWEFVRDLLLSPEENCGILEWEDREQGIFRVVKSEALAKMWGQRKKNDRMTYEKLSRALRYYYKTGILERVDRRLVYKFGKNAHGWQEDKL
As to conditions: protein: recombinant; tags: N-terminal GST; dsDNA, one strand shown. The method, boiled down: as §1

The target in another assay is T12, ETV3 (Homo sapiens, UniProt P41162-2 1-143).
T12 sequence: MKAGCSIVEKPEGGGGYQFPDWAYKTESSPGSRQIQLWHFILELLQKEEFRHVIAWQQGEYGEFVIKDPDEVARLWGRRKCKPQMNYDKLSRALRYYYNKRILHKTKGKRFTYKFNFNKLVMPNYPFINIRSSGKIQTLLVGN
Particulars: protein: recombinant; tags: N-terminal GST; dsDNA, one strand shown. The method, boiled down:
as §1

In a further assay the target is ETV6 (Homo sapiens, UniProt P41212 1-452). As to conditions: protein: recombinant; tags: N-terminal GST; dsDNA, one strand shown. In outline: as §1
Chain of ETV6 (P41212 whole entry): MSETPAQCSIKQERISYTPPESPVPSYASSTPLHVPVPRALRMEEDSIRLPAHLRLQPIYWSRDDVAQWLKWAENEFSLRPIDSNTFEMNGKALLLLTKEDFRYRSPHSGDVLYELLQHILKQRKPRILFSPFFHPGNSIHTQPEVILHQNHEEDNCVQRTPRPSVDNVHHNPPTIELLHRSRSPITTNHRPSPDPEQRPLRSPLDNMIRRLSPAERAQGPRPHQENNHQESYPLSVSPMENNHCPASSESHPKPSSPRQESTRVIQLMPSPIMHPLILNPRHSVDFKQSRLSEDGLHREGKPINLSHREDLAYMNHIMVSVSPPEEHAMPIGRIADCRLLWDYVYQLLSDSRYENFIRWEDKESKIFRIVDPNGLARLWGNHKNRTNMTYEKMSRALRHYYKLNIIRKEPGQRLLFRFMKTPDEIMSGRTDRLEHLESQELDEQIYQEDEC

Chain of ETV5 (P41161 whole entry): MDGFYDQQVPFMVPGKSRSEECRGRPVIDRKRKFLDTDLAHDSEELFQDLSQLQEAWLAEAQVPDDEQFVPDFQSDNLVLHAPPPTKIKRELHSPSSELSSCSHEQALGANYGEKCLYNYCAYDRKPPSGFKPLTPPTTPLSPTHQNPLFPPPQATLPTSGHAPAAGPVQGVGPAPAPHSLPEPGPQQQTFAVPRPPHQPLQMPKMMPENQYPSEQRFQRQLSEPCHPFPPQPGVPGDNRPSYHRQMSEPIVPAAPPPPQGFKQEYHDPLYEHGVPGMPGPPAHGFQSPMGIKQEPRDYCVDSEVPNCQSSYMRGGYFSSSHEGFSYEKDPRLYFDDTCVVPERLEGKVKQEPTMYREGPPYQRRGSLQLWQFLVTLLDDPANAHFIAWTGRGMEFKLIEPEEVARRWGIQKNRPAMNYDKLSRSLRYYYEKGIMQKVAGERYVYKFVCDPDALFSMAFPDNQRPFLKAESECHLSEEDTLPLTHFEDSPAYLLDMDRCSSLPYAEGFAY
Chain of HSF1 (Q00613 whole entry): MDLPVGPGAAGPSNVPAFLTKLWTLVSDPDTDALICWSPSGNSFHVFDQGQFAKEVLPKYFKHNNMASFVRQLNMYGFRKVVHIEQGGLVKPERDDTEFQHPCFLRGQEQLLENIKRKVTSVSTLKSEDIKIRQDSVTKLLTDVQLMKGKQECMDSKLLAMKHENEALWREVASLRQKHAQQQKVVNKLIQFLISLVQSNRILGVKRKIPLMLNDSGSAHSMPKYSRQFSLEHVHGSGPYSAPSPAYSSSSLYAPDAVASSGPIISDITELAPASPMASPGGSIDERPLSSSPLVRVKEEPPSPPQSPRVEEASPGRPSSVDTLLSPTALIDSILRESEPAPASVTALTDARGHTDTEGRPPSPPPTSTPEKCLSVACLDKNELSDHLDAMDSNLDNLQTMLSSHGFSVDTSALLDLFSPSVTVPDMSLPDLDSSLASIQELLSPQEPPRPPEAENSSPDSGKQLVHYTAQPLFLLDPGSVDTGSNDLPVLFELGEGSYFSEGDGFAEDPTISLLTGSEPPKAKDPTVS
Chain of ETV1 (P50549 whole entry): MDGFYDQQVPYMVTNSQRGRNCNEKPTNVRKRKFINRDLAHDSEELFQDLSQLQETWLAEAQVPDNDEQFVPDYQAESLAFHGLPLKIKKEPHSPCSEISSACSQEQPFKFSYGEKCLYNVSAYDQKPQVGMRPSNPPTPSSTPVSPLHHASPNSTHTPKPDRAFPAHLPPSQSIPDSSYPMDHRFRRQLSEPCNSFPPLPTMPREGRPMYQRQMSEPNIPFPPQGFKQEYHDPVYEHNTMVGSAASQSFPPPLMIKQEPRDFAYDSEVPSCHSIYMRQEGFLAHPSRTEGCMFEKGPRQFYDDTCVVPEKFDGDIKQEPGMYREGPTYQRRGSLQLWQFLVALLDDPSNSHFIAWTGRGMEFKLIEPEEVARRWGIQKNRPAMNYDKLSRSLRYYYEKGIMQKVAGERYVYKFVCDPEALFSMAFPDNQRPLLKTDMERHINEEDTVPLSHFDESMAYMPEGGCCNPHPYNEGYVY
Chain of ELF4 (Q99607 whole entry): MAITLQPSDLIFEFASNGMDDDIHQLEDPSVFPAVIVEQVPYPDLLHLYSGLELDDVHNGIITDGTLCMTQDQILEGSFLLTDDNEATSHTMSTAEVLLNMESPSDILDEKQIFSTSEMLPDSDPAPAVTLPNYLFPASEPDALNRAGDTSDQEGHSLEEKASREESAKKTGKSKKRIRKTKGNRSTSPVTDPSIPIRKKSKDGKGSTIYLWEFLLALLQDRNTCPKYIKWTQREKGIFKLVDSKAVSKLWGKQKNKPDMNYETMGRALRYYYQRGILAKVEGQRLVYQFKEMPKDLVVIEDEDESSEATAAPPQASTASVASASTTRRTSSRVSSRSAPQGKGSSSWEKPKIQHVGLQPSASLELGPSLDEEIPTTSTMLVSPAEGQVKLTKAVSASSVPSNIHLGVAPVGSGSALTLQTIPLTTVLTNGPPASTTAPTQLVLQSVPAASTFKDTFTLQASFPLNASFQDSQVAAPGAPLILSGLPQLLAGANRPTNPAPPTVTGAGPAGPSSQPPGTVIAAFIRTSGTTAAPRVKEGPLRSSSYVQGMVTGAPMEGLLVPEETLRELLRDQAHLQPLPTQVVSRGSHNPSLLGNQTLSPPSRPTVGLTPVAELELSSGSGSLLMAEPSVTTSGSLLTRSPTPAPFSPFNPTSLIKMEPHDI
Chain of CRX (O43186 whole entry): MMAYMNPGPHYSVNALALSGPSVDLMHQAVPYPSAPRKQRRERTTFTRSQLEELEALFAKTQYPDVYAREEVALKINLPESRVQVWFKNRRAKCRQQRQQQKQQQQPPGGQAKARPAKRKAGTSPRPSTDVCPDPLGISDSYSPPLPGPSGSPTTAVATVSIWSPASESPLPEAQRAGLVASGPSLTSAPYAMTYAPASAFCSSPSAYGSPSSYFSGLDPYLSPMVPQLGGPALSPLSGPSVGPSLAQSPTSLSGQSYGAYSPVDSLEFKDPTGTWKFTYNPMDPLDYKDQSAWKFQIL

On to TCCCAC, for which the binding signal is 1.38 fold enrichment (6-mer frequency, TF over GST control) in the assay with FEV; 1.37 fold enrichment (6-mer frequency, TF over GST control) with ETV5; 1.17 fold enrichment (6-mer frequency, TF over GST control) in the assay with HSF1; 1.17 fold enrichment (6-mer frequency, TF over GST control) in the assay with SPIC; 1.34 fold enrichment (6-mer frequency, TF over GST control) in the assay with ELF4; 1.34 fold enrichment (6-mer frequency, TF over GST control) with ELK4. The binding signal with ETV2 was 1.12 fold enrichment (6-mer frequency, TF over GST control); with ELF3, 1.46 fold enrichment (6-mer frequency, TF over GST control); with CRX, 1.34 fold enrichment (6-mer frequency, TF over GST control); in the assay with ETV1 it was 1.34 fold enrichment (6-mer frequency, TF over GST control); in the assay with ERF it was 1.5 fold enrichment (6-mer frequency, TF over GST control); with ETV3L it was 1.31 fold enrichment (6-mer frequency, TF over GST control). Further, the binding signal in the assay with ETS2 is 1.23 fold enrichment (6-mer frequency, TF over GST control); with SPDEF, 1.33 fold enrichment (6-mer frequency, TF over GST control); in the assay with ETV7 it was 1.41 fold enrichment (6-mer frequency, TF over GST control); with ELF5 it was 1.47 fold enrichment (6-mer frequency, TF over GST control); with ETV3 it was 1.24 fold enrichment (6-mer frequency, TF over GST control); with ETV6, 1.4 fold enrichment (6-mer frequency, TF over GST control).
